# Screen size: about 310,000 compounds; about 2,200 (0.71%) showed an effect of 50% or more. The effect is printed as a negative number. This excerpt belongs to a sample that is enriched for strong results.
# Biological target: human ether-à-go-go-related gene (hERG) potassium channel (human, UniProt Q12809)
# Test: primary screen, population patch clamp on CHO cells stably expressing hERG; higher = less effect of the substance
# Sequence of human ether-à-go-go-related gene (hERG) potassium channel (Q12809 whole entry, looked up): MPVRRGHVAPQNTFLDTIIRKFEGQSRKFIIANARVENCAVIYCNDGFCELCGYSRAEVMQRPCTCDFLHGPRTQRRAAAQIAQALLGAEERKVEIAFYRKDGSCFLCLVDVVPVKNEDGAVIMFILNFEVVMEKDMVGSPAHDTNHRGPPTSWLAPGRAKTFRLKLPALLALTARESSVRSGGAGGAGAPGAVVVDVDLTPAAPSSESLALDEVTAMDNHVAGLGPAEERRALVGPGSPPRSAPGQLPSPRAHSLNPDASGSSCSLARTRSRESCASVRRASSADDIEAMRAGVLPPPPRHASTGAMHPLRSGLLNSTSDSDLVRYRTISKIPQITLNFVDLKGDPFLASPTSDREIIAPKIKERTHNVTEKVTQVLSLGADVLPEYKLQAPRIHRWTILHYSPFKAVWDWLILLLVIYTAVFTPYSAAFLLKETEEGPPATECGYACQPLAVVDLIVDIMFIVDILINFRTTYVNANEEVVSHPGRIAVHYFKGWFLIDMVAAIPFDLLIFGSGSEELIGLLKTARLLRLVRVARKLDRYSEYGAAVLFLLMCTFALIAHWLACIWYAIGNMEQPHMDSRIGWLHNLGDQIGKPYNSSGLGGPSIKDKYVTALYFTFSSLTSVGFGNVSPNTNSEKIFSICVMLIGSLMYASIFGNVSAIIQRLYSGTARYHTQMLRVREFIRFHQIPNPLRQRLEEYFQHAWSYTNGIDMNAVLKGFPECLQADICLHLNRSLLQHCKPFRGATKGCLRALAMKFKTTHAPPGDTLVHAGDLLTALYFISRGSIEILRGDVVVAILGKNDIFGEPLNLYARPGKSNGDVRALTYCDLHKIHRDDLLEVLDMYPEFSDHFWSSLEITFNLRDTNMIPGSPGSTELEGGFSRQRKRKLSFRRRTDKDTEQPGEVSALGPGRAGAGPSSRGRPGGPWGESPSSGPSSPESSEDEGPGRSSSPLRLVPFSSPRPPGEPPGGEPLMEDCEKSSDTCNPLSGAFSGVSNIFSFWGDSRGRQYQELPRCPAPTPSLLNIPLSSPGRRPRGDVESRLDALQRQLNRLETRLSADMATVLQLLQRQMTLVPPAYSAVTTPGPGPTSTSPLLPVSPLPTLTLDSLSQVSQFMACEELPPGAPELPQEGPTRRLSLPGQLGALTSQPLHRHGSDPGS
row,SMILES,"hERG current change (%, negative = inhibition) at 1uM [%]"
1,Cc1ccc(NC(=S)c2nc3ccccc3[nH]2)c(C)c1,14.6
2,Cc1ccc(NC(=O)c2c3c(nc4ccccc24)CCC3)cc1,7.04
3,O=C(c1ccc2nc3ccccc3c(=O)n2c1)N1CCN(Cc2ccc3c(c2)OCO3)CC1,-12.2
4,CCOc1cc(/C=N/NC(=O)CNc2ccc(C)cc2)ccc1OC(=O)c1ccccc1,-0.419
5,O=[N+]([O-])c1cccc2c(N3CCCC3)ccnc12,-84.4
6,CC(=O)NCCC(=O)N(C)CC1CCN(CCc2cccc(C(F)(F)F)c2)CC1,12.5
7,COC(=O)COc1ccc(NC(=O)C(c2ccccc2)c2ccccc2)cc1,6.63
8,COc1cc(CN2CCN(c3cccc(C)c3C)CC2)cc(OC)c1O,-20.4
9,Cc1ccc(CS(=O)(=O)c2ncn[nH]2)cc1,21
10,CC(=O)c1cccc(NC(=O)/C(=C/c2ccco2)NC(=O)c2ccco2)c1,10.1
11,Cc1ccc(N(CC(O)CN2CCCC2)S(=O)(=O)c2ccc(C)cc2)cc1.Cl (stereo not drawn),-81.7
12,N#Cc1ccc(/C=C/C(=O)c2ccco2)cc1,5.85
13,Cc1cccn2c(=O)c3cc(C(=O)NCCN4CCOCC4)c(=N)n(Cc4cccnc4)c3nc12,9.95
14,c1ccc(SCCOCCN2CCc3ccccc3C2)cc1,-62.7
15,COc1ccc(C(=O)NC(=S)N2CC(C)OC(C)C2)cc1OC (stereo not drawn),7.44
16,CCCN1CCC(=O)N([C@H](COc2ccccc2)c2ccccc2)CC1,-76.5
17,CCOC(=O)C1(Cc2ccccc2)CCN(Cc2nccn2CC)CC1,8.81
18,COc1ccccc1CC(=O)Nc1ccc([N+](=O)[O-])cc1OC,8.75
19,Cc1ccc(CN2CCN(Cc3nc(C(C)C)cs3)CC2CCO)cc1 (stereo not drawn),-50.8
20,Cc1ccc2nc(N3CCN(C(=O)c4ccc(F)cc4)CC3)c(C#N)cc2c1,-56.8
21,CC(=O)Oc1ccc(/C=C(\NC(=O)c2ccco2)C(=O)NCc2ccccc2)cc1,-58.9

row,SMILES,"hERG current change (%, negative = inhibition) at 1uM [%]"
1,Cc1cc(C)n2c(Br)c(CSc3nc4ccccc4s3)nc2n1,-19.3
2,Cc1cc(-c2nn(-c3ccccc3F)cc2CN2CCN(c3ccccn3)CC2)c(C)s1,10.2
3,CS(=O)(=O)Cc1cccc(C(=O)NC2CCSc3ccccc32)c1 (stereo not drawn),16.3
4,CCC(C)NC(=S)Nc1ccccc1OC (stereo not drawn),1.64
5,CCOC(=O)C1(CC2CC2)CCN(Cc2cnc(-c3ccc(OC)cc3)nc2)CC1,11.7
6,CCOC(=O)c1c(NC(=O)CCS(=O)(=O)c2ccccc2)sc2c1CCN(C(C)C)C2.Cl,-64.6
7,Cc1ccc(NS(=O)(=O)c2ccccc2Cl)c2c1CC(C)(C)O2,6.77
8,O=C(c1nn(Cc2ccccc2)c(=O)c2ccccc12)N1CCN(C/C=C/c2ccccc2)CC1,-38.3
9,CC(=O)c1c(C)[nH]c(C(=O)OCc2ccc(F)cc2Cl)c1C,10.6
10,COc1ccc(NC(=O)c2ccc(-n3cccn3)nc2)c(OC)c1,17.4
11,CC(c1ccco1)N(C(=O)COc1ccccc1[N+](=O)[O-])c1ccccn1 (stereo not drawn),0.845
12,O=C(O)Cn1c(=O)c2c(c3ccccc31)CCC2,11.5
13,NC(=O)CN1C(=O)NC2(CCCc3sccc32)C1=O (stereo not drawn),17
14,OCCC1CN(Cc2cccn2-c2cccnc2)CCN1Cc1ccccc1 (stereo not drawn),-7.57
15,O=S(=O)(CCc1nnc(-c2ccc(Br)cc2)o1)c1ccc(Cl)cc1,6.04
16,CC(C)(C)c1ccc(C(=O)NN2C(=O)CSC2=S)cc1,12.1
17,CCCCCCN1C=CC=C/C1=C/C=C(C#N)C#N,-26.6
18,CCCN(CCC)CCCNC(=O)c1cn(CC)c2ccc(S(=O)(=O)N3CCc4ccccc4C3)cc2c1=O,-47.9
19,CCn1c2ccccc2c2cc(NC(=O)CSc3nnc(-c4cccc(Cl)c4)o3)ccc21,9.78
20,CCOC(=O)C1(CCCc2ccccc2)CCN(Cc2ccn[nH]2)CC1,-27.8
21,CS(=O)(=O)c1ccc(Cl)c(NC(=O)c2cc(S(=O)(=O)N3CCOCC3)ccc2N2CCCC2)c1,-60.2

# Source: article PMC4336329 (PLoS ONE, 2015)
